This note sets out measurements from the supplement of paper PMC11006884.

Of roughly 6,500 targets only a part is listed; those with a hit were picked by preference. About 2% of all pairs of compound and target were hits.

UniProt P31153, sequence (P31153 whole entry, looked up): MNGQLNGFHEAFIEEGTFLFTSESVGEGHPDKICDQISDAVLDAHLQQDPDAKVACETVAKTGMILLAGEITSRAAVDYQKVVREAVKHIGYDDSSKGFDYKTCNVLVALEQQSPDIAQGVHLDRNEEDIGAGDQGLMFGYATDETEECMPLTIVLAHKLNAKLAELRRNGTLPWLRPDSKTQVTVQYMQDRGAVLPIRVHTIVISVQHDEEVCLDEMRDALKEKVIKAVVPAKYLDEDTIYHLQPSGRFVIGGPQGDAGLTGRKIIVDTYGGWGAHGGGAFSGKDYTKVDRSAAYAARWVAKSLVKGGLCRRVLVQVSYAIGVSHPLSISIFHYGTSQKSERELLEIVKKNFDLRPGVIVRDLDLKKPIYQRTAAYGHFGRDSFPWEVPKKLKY
UniProt P04181, sequence (P04181 whole entry, looked up): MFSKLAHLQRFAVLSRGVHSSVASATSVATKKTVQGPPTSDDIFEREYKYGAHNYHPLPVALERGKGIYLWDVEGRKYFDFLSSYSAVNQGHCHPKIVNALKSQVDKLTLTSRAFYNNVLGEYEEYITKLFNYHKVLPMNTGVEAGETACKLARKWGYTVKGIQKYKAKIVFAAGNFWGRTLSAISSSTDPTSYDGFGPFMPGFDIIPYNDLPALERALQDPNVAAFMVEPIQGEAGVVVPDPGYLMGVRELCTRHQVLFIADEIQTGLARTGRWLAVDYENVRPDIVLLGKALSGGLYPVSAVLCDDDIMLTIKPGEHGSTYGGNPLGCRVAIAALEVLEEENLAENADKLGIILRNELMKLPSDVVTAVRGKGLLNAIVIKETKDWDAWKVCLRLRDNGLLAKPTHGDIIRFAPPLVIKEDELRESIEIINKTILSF
UniProt O95140, sequence (O95140 whole entry, looked up): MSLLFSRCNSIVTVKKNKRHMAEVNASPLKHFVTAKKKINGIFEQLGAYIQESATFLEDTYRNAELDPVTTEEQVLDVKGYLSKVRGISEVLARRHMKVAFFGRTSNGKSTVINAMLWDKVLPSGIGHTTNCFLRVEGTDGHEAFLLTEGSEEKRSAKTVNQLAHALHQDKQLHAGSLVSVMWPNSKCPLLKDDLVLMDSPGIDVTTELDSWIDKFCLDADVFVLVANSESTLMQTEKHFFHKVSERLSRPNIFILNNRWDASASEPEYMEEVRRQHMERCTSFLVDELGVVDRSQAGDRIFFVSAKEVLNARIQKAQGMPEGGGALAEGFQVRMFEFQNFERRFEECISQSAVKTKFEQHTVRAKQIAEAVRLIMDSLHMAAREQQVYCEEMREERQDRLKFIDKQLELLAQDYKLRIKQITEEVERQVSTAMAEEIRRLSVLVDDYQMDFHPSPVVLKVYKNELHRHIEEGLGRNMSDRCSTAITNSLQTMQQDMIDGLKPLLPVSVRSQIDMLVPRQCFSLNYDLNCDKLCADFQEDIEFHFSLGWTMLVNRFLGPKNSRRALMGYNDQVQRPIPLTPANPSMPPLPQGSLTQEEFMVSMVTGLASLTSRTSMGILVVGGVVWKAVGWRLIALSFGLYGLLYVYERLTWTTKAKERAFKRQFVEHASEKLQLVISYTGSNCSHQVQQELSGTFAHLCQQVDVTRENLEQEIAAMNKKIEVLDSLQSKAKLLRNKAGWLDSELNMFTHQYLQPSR
UniProt P29372, sequence (P29372 whole entry, looked up): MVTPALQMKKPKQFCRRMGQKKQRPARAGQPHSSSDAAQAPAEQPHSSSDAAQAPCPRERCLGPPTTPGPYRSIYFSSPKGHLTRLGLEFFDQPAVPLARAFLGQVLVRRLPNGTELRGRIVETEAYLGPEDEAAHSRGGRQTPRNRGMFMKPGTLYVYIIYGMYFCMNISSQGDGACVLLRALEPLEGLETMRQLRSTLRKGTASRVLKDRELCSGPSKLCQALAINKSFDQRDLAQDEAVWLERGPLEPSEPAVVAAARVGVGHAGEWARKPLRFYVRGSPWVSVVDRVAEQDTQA
UniProt P09543, sequence (P09543 whole entry, looked up): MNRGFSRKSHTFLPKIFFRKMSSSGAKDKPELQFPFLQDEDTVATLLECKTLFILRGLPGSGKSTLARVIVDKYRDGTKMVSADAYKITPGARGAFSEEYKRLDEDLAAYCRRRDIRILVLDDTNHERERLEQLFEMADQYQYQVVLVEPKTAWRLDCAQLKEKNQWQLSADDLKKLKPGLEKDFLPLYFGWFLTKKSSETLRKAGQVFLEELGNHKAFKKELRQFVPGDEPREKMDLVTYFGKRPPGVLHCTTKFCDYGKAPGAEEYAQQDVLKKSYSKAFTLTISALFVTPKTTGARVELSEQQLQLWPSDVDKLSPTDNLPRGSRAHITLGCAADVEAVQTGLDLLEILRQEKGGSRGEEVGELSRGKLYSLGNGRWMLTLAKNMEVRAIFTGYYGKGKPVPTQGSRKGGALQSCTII
UniProt O95243, sequence (O95243 whole entry): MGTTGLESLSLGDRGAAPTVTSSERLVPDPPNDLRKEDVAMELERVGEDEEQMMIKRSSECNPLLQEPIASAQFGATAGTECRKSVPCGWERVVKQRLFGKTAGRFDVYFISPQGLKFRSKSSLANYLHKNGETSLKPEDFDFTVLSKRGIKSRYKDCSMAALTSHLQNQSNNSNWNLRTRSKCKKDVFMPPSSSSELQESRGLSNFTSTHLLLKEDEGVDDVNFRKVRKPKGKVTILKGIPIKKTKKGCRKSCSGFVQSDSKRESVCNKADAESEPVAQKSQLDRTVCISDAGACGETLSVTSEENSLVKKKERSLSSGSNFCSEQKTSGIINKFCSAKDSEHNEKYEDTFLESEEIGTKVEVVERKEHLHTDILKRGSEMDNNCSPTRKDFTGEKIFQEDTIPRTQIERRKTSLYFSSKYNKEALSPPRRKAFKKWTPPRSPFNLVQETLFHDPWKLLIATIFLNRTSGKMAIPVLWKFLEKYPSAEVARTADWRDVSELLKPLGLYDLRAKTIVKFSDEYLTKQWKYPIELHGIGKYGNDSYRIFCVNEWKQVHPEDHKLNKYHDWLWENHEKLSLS
UniProt P22307, sequence (P22307 whole entry, looked up): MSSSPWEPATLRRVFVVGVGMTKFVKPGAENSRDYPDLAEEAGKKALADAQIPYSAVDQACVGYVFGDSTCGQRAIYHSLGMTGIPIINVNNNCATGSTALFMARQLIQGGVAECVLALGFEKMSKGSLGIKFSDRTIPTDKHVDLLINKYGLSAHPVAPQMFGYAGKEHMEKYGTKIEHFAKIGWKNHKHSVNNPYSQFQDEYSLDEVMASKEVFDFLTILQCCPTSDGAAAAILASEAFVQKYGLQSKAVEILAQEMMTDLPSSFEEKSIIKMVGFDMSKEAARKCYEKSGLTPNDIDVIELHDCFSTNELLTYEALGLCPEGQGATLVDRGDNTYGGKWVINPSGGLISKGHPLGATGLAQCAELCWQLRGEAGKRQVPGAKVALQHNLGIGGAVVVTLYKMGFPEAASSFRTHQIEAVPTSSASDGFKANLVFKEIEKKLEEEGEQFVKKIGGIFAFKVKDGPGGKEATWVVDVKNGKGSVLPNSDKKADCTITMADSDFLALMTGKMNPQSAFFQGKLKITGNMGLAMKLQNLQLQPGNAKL
UniProt P13797, sequence (P13797 whole entry, looked up): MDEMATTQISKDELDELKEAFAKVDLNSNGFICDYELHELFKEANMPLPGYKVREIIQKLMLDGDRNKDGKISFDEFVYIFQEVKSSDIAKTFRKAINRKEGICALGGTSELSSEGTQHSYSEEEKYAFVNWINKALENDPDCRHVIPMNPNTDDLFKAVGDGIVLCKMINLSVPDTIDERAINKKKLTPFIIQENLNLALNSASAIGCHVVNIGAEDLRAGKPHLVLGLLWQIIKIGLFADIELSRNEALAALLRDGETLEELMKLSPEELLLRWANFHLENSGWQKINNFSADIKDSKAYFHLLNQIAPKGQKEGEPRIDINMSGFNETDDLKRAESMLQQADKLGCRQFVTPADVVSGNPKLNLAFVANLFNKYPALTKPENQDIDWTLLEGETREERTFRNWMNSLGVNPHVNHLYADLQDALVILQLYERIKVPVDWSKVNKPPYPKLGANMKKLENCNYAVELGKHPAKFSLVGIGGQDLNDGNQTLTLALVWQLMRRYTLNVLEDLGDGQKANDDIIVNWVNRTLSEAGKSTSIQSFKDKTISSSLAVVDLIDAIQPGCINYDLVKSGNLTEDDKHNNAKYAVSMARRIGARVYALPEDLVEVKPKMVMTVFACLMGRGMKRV
UniProt P35611, sequence (P35611 whole entry, looked up): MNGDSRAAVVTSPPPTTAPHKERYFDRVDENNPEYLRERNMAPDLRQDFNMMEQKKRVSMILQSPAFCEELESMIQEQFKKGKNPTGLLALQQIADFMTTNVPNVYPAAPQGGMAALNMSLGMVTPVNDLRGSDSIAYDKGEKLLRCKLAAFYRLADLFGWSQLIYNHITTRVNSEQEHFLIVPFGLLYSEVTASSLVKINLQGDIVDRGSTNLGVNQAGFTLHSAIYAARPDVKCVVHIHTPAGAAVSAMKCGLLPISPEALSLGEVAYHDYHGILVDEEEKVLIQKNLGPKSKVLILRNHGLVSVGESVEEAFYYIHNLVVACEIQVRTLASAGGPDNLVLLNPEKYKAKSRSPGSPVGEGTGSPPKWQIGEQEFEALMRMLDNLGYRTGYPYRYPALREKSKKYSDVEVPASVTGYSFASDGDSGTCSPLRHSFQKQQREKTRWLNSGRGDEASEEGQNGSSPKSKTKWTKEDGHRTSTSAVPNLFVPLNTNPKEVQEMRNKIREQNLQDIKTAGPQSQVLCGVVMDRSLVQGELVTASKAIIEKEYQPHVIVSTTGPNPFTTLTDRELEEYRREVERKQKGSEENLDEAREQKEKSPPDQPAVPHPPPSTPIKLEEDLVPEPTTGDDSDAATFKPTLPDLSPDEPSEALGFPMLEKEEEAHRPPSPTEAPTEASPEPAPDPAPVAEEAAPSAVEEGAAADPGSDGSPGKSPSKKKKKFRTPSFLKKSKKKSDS

Compound in the assay: COC(=O)C#Cc1ccccc1 [methyl 3-phenylpropiolate]
The assay is described as follows: log2 ratio of iodoacetamide-alkyne labeling of the cysteine site, DMSO over compound (competition); higher = stronger covalent engagement of the cysteine by the compound, active = 1 or more. The settings on record: 500 µM; treatment time 1 h; system: HEK293T cell lysate. The essentials:
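For each cysteine, the log2 competition ratio is mean control-channel reporter intensity over mean compound-channel reporter intensity. HEK293T lysate (2 mg/mL) was exposed to vehicle or electrophile (500 µM, 1 h, ambient temperature), labelled with iodoacetamide alkyne (1 h), clicked to sCIP-TMT reagents, digested overnight with trypsin at 37 °C, streptavidin-enriched and analysed by Orbitrap Eclipse LC-MS/MS with FAIMS and FragPipe. Cysteines quantified in only one of three replicates, each with duplicate channels, were excluded.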
On to FXR2 C270 (UniProt P51116), for which the “log2 ratio of iodoacetamide-alkyne labeling” value (“log2 ratio” for short) is 0.306 (inactive).
On to PABPC1 C128 (UniProt P11940), for which the “log2 ratio” value was -0.0389 (inactive).
To CAPZA2 C111 (UniProt P47755) belongs 0.0355 (inactive); to ADD1 C253 (UniProt P35611), 0.101 (inactive).
As to TCEA1 C271 (UniProt P23193), the “log2 ratio” value was -0.116 (inactive).
For the target OAT C306 (UniProt P04181), the “log2 ratio” value was 0.00204 (inactive).
To RPL14 C42 (UniProt P50914) belongs 1.82 (active).
In the case of FBL C268 (UniProt P22087), the “log2 ratio” value is 0.27 (inactive).
As to HSP90AA1 C420 (UniProt P07900), the “log2 ratio” value was -0.4 (inactive).
Regarding HSP90AB1 C521 (UniProt P08238), the “log2 ratio” value is 0.298 (inactive).
Turning to GYS1 C699 (UniProt P13807), the “log2 ratio” value is 0.526 (inactive).
For DNAJB1 C267 (UniProt P25685), the “log2 ratio” value is 0.268 (inactive).
In the case of RRM1 C352 (UniProt P23921), the “log2 ratio” value is 0.357 (inactive).
Take RCC1 C93 (UniProt P18754): the “log2 ratio” value was 0.14 (inactive).
In the case of UniProt P35568_C494, the “log2 ratio” value was 0.123 (inactive).
With MAP1B C1228 (UniProt P46821), the “log2 ratio” value was 0.169 (inactive).
For FASN C1186 (UniProt P49327), the “log2 ratio” value is -0.0549 (inactive).
Take MFN2 C348 (UniProt O95140): the “log2 ratio” value was -0.0549 (inactive).
Regarding HNRNPH1 C267 (UniProt P31943), the “log2 ratio” value is 0.211 (inactive).
In the case of EEF2 C567 (UniProt P13639), the “log2 ratio” value was 0.0358 (inactive).
As to EEF2 C651 (UniProt P13639), the “log2 ratio” value was 0.0919 (inactive).
For PLCG1 C976 (UniProt P19174), the “log2 ratio” value is 1.9 (active).
Turning to PCYT1A C73 (UniProt P49585), the “log2 ratio” value was 0.921 (inactive).
Turning to PLS3 C33 (UniProt P13797), the “log2 ratio” value is 1.04 (active).
Regarding SCP2 C94 (UniProt P22307), the “log2 ratio” value was 0.136 (inactive).
As for MBD4 C268 (UniProt O95243), the figure is 1.12 (active); as for MPG C56 (UniProt P29372), 1.66 (active); as for SLC7A1 C628 (UniProt P30825), 0.105 (inactive).
Regarding RPS3 C97 (UniProt P23396), the “log2 ratio” value is 2.45 (active).
As to LTA4H C8 (UniProt P09960), the “log2 ratio” value is 0.273 (inactive).
To HCFC1 C1895 (UniProt P51610) belongs 1.09 (active).
For PRKAR2A C128 (UniProt P13861), the “log2 ratio” value was 0.00919 (inactive).
In the case of MSH6 C1337 (UniProt P52701), the “log2 ratio” value is 0.14 (inactive).
Consider ACADSB C175 (UniProt P45954), for which the “log2 ratio” value is 0.109 (inactive).
For MAT2A C104 (UniProt P31153), the “log2 ratio” value is 0.274 (inactive).
Turning to MBD3 C266 (UniProt O95983), the “log2 ratio” value is 0.0164 (inactive).
Consider CNP C111 (UniProt P09543), for which the “log2 ratio” value is 0.0267 (inactive).
